Source: PubChem BioAssay AID1159580 (chemical genetic matrix, 2015)
Out of some 5,500 compounds screened, about 2,000 (36%) were called active. Inconclusive results (about 18%) are left out. Cut-off read from the data, not from the text of the source: active = normalized growth mostly below about 0.91 (no sharp cut-off); inconclusive = no clear call, values can overlap the other calls; inactive = mostly above about 0.92. The list shows a part of the results.

Assay: chemical genetic growth profiling, strain panel (AID 1159580);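 note: tested at 20 µM; growth read once vehicle control cultures reached saturation at 30 °C; 1 = growth at the plate median or of vehicle wells; lower values mean less growth of the strain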
Conditions: S. cerevisiae deletion strains, growth OD

Measured: normalized growth

CC(=O)c1ccc(-c2ccc(Cl)c(Cl)c2)o1
active: locus YAL013W, strain DEP1, hits give low values 0.803 | locus YBR229C, strain ROT2, hits give low values 0.825 | locus YCL061C, strain MRC1, hits give low values 0.776 | locus YDL101C, strain DUN1, hits give low values 0.661 | locus YDL134C, strain PPH21, hits give low values 0.428 | locus YEL061C, strain CIN8, hits give low values 0.445 | locus YGR078C, strain PAC10, hits give low values 0.863 | locus YHR030C, strain SLT2, hits give low values 0.0914 | locus YHR087W, strain rtc3, hits give low values 0.816 | locus YJL187C, strain SWE1, hits give low values 0.807 | locus YJR043C, strain POL32, hits give low values 0.8 | locus YJR075W, strain HOC1, hits give low values 0.787 | locus YLR039C, strain RIC1, hits give low values 0.207 | locus YLR085C, strain ARP6, hits give low values 0.112 | locus YLR262C, strain YPT6, hits give low values 0.264 | locus YML094W, strain GIM5, hits give low values 0.633 | locus YMR219W, strain ESC1, hits give low values 0.877 | locus YMR263W, strain SAP30, hits give low values 0.629 | locus YNL128W, strain TEP1, hits give low values 0.82 | locus YNL153C, strain GIM3, hits give low values 0.838 | locus YNL298W, strain CLA4 (second series), hits give low values 0.373 | locus YNR030W, strain Alg12, hits give low values 0.483 | locus YOL006C, strain TOP1, hits give low values 0.15 | locus YPL055C, strain LGE1, hits give low values 0.747 | locus YPL241C, strain CIN2, hits give low values 0.365 | locus YPR135W, strain CTF4, hits give low values 0.213
inactive: locus YGR229C, strain SMI1, hits give low values 0.956 | locus YLR058C, strain SHM2 (second series), hits give low values 0.994 | locus YNL322C, strain KRE1, hits give low values 0.99
